High-throughput results from PubChem.
GPT2 inhibitor: Primary qHTS assay for inhibitors of Glutamate pyruvate transaminase 2 (GPT2). Alanine aminotransferase 2 (Homo sapiens), Q8TD30. Recombinant GPT2, coupled pyruvate oxidase/HRP Amplex Red fluorescence. Potency, µM (highest dose often 57.7 µM), hits mostly inhibitors. 100,000 tested, 0.25% active. AID 1671188, 2021; also: nearly all actives have a fitted effect of over 60% in size
Target sequence (Q8TD30 whole entry, looked up): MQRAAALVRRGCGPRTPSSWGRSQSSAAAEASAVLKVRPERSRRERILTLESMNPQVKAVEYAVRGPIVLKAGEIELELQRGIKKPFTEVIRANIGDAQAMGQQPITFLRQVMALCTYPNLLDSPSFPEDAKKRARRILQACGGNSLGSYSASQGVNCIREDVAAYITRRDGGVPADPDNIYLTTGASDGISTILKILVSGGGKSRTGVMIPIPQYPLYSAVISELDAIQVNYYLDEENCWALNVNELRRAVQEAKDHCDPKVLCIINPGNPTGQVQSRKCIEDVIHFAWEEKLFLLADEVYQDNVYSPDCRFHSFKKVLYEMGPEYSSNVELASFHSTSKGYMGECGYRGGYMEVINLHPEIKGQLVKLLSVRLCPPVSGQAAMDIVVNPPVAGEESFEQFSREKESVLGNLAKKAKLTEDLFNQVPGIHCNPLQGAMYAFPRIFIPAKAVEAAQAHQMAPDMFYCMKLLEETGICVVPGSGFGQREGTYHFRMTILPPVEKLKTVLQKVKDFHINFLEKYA
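Recombinant GPT2 (10ng/uL) with 250uM a-KG and 2mM L-alanine, 30 min at room temperature, in HEPES pH 7.5 buffer. Pyruvate detected by pyruvate oxidase/HRP/Amplex Red fluorescence after 30 min in the dark; AOA (50uM) as positive control.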
Luciferase inh: Firefly luciferase inhibition profiling of diverse chemical library using quantitative high-throughput screening; Luciferin 4-monooxygenase (Photinus pyralis), P08659; purified P. pyralis luciferase, luminescence, biochemical; Potency, µM (highest dose often 115 µM), actives largely listed as inhibitors; 76,000 tested, 2.5% active; also: nearly all actives have a fitted effect of over 65% in size
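FLuc 10nM, D-luciferin 10uM, ATP 10uM, Mg acetate 10mM, Tris acetate pH 7.5, Tween/BSA; cpd qHTS; enzyme added last; CCD luminescence.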
HEK cytotox: Cytotoxic Profiling in HEK 293 Cell Line of Diverse Libraries Using Quantitative High-Throughput Screening. HEK 293 viability, ATP luminescence (CellTiter-Glo), 48-72 h. Potency, µM (doses to about 115 µM), actives largely listed as inhibitors. 94,000 tested, 6.6% active; also: nearly all actives have a fitted effect of over 60% in size
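Cytotoxicity was scored by loss of ATP-coupled luminescence (CellTiter-Glo) in HEK 293 cells. Compound treatment ran 48 or 72 hr at 37 degree Celsius, 5% CO2, 95% humidity.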
3T3 cytotox: Cytotoxic Profiling in NIH 3T3 Cell Line of Diverse Libraries Using Quantitative High-Throughput Screening; AID 1345082, 2018; Potency, µM (series often up to 96.7 µM), actives largely listed as inhibitors; 94,000 tested, 4.3% active; NIH 3T3 viability, CellTiter-Glo ATP luminescence, 48-72 h; also: nearly all actives have a fitted effect of over 55% in size
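Cells were seeded at 400 per well, treated with pin-transferred compound, and kept 48 or 72 hr at 37 °C before CellTiter-Glo addition and luminescence imaging of cellular ATP.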
NPR1 antag: Natriuretic polypeptide receptor (hNpr1) antagonism - Primary qHTS | Atrial natriuretic peptide receptor 1 (Homo sapiens), P16066 | HEK293 hNpr1 GloSensor cGMP, ANP-stimulated luminescence | Potency, µM (doses to about 46.3 µM), most hits filed as inhibitors | 76,000 tested, 1.6% active | AID 1347048, 2019; calls by dose curve; also: nearly all actives have a fitted effect of over 60% in size
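Compound pre-incubated 30 min at room temperature on GloSensor-loaded HEK293 cells stably carrying hNpr1 and the pGS-40F cGMP biosensor. Stimulation uses hNppA at 0.1 nM final; luminescence is taken at baseline and 20 min post-agonist.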
Npr1 antag conf: Natriuretic polypeptide receptor (hNpr1) antagonism - Confirmation; shares compounds with NPR1 antag; Potency, µM (top dose mostly 57.6 µM), most hits filed as inhibitors; HEK293 hNpr1 cGMP GloSensor luminescence, ANP-stimulated; 1,400 tested, 76% active; calls by dose curve; also: nearly all actives have a fitted effect of over 70% in size
NPR2 antag: Natriuretic polypeptide receptor (hNpr2) antagonism - Subtype selectivity assay; shares compounds with NPR1 antag; Potency, µM (series often up to 57.6 µM), usual class: inhibitors; HEK293 hNpr2 GloSensor cGMP luminescence, CNP-stimulated; 1,400 tested, 67% active; AID 1347046, 2019; calls by dose curve; also: nearly all actives have a fitted effect of over 70% in size
FLuc counter: Natriuretic polypeptide receptor (hNpr1) antagonism - Confirmation firefly luciferase (FLuc) inhibition counterscreen | purified FLuc enzyme, luminescence, Km substrate | 1,400 tested, 0.7% active | shares compounds with NPR1 antag | Potency, µM (highest dose often 57.6 µM), usual class: inhibitors
GloSensor cGMP: Natriuretic polypeptide receptor (hNpr1) antagonism - Counterscreen GloSensor control cell line; shares compounds with NPR1 antag; HEK293 GloSensor cGMP, SNP-stimulated, luminescence; Potency, µM (highest dose often 57.6 µM), most hits filed as inhibitors; 1,400 tested, 69% active; calls by dose curve; also: nearly all actives have a fitted effect of over 70% in size
Numbers stand for hits; - = inactive; ? = inconclusive; . = no result shown; [ ] = another dose, or the depositor's remark. The list is not random: actives were taken first. Their share in the collection is about 10%. Unless noted, calls follow the shape of the dose curve; as a rule, active = well fitted curve in the direction sought with a large enough effect; inconclusive = small, poorly fitted or top-dose-only effect, or another doubt; inactive = no such curve, though single readings can be large; an effect the other way counts as inactive or inconclusive.

SMILES	GPT2 inhibitor	Luciferase inh	HEK cytotox	3T3 cytotox	NPR1 antag	Npr1 antag conf	NPR2 antag	FLuc counter	GloSensor cGMP
O=C(C1CCCCC1)N1CC[C@H](c2nc3ccc(C(F)(F)F)cc3[nH]2)C1	-	-	?	?	-	.	.	.	.
COc1ccc(NC(=O)c2ccc3c(c2)NC(C)(CNc2ccccc2)CO3)cn1 (centres undefined)	-	-	45µM	?	35µM	40µM	?	-	?
COc1ccccc1-c1ccc(CN2CCCCC2C(=O)N2CCCC2)cc1 (centres undefined)	-	.	?	?	.	.	.	.	.
C=CCn1cc2c3c(cccc31)[C@H](CC(C)C)N[C@H](C(=O)NCc1ccc(OC)cc1)C2	-	-	-	-	-	.	.	.	.
COc1ccc(CC(=O)N2CCCN(c3cc(-c4ccc(OC)cc4)[nH]n3)CC2)cc1	?	-	?	?	?	?	?	-	-
Cc1ccccc1NC(=O)c1cnc2c(c1)N(C(=O)Cc1cn(C)c3ccccc13)CCC2	-	-	?	?	-	.	.	.	.
O=C(c1ccncc1)N1CC2CCC(C1)N2Cc1ccc(-c2cccs2)cc1	-	.	?	?	.	4.3µM	5.4µM	-	4.3µM
COc1ccc(CCNC(=O)CC(c2cccc(F)c2)c2cn(C)c3ccccc23)cc1OC (centres undefined)	-	-	20µM	22µM	18µM	24µM	27µM	-	27µM
Cc1ccc(C(=O)N2CCC3(CC2)CC(=O)Nc2ccccc2O3)cc1	-	.	?	-	.	24µM	24µM	-	15µM
Cc1nc(N2CCCC3(CN(C)C(=O)O3)C2)cc(-n2cccn2)n1 (centres undefined)	-[11.5 µM]	-	-	-	-	.	.	.	.
c1ccc(Nc2ncc(-c3cncnc3)c3c2OCC3)cc1	-	.	.	.	.	.	.	.	.
O=C1NC(=NC2CCCC2)C2(CCN([S+](=O)([O-])c3cccs3)CC2)N1c1cccnc1	-	.	-	-	.	.	.	.	.
OCc1ccc(CN2Cc3[nH]cnc3C[C@H]2c2nc(-c3ccncc3)no2)o1	-	?	-	-	-	.	.	.	.
COc1ccc(CC(=O)NC2CCN(c3cc(-c4ccc(Cl)cc4)[nH]n3)C2)cc1OC (centres undefined)	?	-	?	?	10µM	19.3µM	21.7µM	-	10.9µM
CC(C)c1ccc(CC(=O)N2CCCc3ncc(C(=O)N(C)c4ccccc4)cc32)cc1	-	-	?	?	?	35.3µM	44.4µM	-	44.4µM
CCOc1ccc(CN2CCC3(Cc4ccccc4CNC3=O)C2)cc1 (centres undefined)	-	.	?	-	.	.	.	.	.
COCCN1C(=O)CO[C@H]2CN(CCCc3ccccc3)C[C@H]21	-	-	?	?	14µM	16µM	20µM	-	13µM
COc1ccc(CN2CCn3c(nn(-c4ccc(OC)cc4)c3=O)C2)cc1	-	.	-	-	.	.	.	.	.
